High-throughput results deposited in PubChem BioAssay by several laboratories.
SKKanGAS inh – S. pyogenes SKKanGAS growth inhibitors in kanamycin, primary screen, streptokinase expression inhibitor project, SKKanGAS strain, BacTiter-Glo luminescence | 6 h | hit rate 1.3% among 300,000 | inhibition, % at 7.5 µM;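 active = mean replicate score, as percent of positive control median, at least 50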;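 note: strain carries kanamycin resistance gene driven by streptokinase promoter and grows in 40 µg/ml kanamycin; loss of luminescence reflects streptokinase promoter inhibition or plain growth inhibition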
PP1 counter – PP1-alpha phosphatase inhibitors, primary screen, counter-screen for PP5 inhibitor project, biochemical, fluorescence, OMFP substrate, single point. Serine/threonine-protein phosphatase PP1-alpha catalytic subunit (Homo sapiens), P62136. purified PP1alpha. inhibition, % at 6.7 µM. hit rate 0.9% among 320,000. AID 2235, 2010;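 active = inhibition above the mean inhibition of all tested compounds plus 3 SD, computed separately for each screening campaign, cut at about 15% in these data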
CSC inhib – cancer stem cell viability inhibitors, primary screen, luminescence | inhibition, % at 7.5 µM | AID 2717, 2010 | hit rate 1.1% among 300,000 | cancer stem cell-like cells viability; in the data active = inhibition above about 75%; tested in HMLE shEcad cells
Beta cell apopt – inhibitors of cytokine-induced beta cell apoptosis, primary screen, luminescence; INS-1E cytokine-induced death, ATP luminescence, 48 h; percent of positive-control rescue, neutral wells zero; protection from apoptosis, % (concentration not given with the values); hit rate 0.8% among 300,000; AID 435005, 2010;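 active = Every replicate reaches about 75%, or at least half do and their mean reaches it too, limit read from the data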;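 note: higher means more ATP so stronger rescue from cytokine killing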
PP5 primary – PP5 phosphatase inhibitors, primary screen, biochemical, fluorescence | Serine/threonine-protein phosphatase 5 (Homo sapiens), P53041 | purified PP5c, OMFP substrate fluorescence | inhibition, % at 6.7 µM | hit rate 0.18% among 320,000;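 active = inhibition above the campaign's mean inhibition across all tested compounds plus 3 SD, cut at about 9.5% in these data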
Target sequence (P53041 whole entry, looked up): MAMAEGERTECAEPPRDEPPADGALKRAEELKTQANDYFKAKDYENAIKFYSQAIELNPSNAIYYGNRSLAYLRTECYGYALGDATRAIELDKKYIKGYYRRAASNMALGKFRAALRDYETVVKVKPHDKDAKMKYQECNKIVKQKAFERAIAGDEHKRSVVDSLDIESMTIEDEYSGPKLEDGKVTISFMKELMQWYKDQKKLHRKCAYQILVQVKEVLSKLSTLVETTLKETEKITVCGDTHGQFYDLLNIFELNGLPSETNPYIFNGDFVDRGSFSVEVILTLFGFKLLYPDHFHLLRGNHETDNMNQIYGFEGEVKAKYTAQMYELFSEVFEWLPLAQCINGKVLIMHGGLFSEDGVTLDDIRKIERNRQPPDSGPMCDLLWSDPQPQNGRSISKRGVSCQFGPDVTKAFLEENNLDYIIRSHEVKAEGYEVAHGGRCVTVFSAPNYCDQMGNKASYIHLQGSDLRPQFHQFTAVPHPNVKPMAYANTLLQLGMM
PP5 conf – PP5 phosphatase inhibitors, confirmation, biochemical, fluorescence, human | shares compounds with PP5 primary | Purified PP5, fluorogenic phosphatase substrate | inhibition, % at 6.7 µM | hit rate 22% among 460; in the data active = inhibition above about 9.5%
PP1 inh counter – PP1 phosphatase inhibitors, counter-screen for PP5 inhibitor project, biochemical, fluorescence, triplicate. shares compounds with PP5 primary. PP1 enzyme, fluorescent phosphatase substrate. inhibition, % at 6.7 µM. hit rate 4% among 460. AID 2355, 2010; in the data active = inhibition above about 16%
PP1 inh confirm – PP1 phosphatase inhibitors, confirmation, biochemical, fluorescence, OMFP substrate, triplicate; purified PP1alpha; shares compounds with PP1 counter; hit rate 52% among 1,900; AID 2358, 2010; inhibition, % at 6.7 µM;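 active = mean PP1 inhibition above a set limit taken from the earlier primary screen, cut at about 15% in these data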
PP5 inh counter – PP5 phosphatase inhibition by PP1 hits, confirmation, counter-screen for PP1 inhibitor project, biochemical, fluorescence, triplicate; shares compounds with PP1 counter; purified PP5c, OMFP fluorescence; inhibition, % at 6.7 µM; hit rate 4% among 1,900;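 active = mean PP5 inhibition over triplicate wells above about 9.5% taken from the earlier PP1 screen, limit read from the data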
Of the large screens only hits and unclear results are named; the others gave an inactive call (follow-up assays come after a bar, where shown). Compounds with a hit are over-represented: about 3.1% of the library has one in this group of screens.

COc1ccc2occ(C(=O)c3coc4ccc(O)c(CN(C)C)c34)c2c1	PP5 primary 10.8 | PP5 conf inactive | PP1 inh counter inactive
COc1ccccc1-c1noc(-c2ccccc2C(=O)Nc2cccnc2)n1	PP5 primary 10.3 | PP5 conf inactive | PP1 inh counter inactive
Cc1cc(C(F)(F)F)nn1CC(=O)NCc1ccco1	PP1 counter 18 | PP1 inh confirm inactive | PP5 inh counter inactive
CC1=C(C(=O)O)N2C(=O)C(NC(=O)c3ccn(C)n3)C2SC1 (stereo not given)	none
Brc1ccc(C2=Nn3c(nnc3-c3n[nH]c4c3CCC4)SC2)cc1	PP1 counter 22 | PP1 inh confirm inactive | PP5 inh counter inactive
COc1cc2c(C#N)c(N3CCN(C)CC3)nc(N)c2c(N)n1	none
COc1ccc(-c2cc(-c3cc(OC)ccc3O)[nH]n2)cc1	none
O=C(Nc1nccs1)c1cc2sccc2n1Cc1ccc(F)cc1	PP5 primary 10.1 | PP5 conf inactive | PP1 inh counter inactive
Oc1ccc(/C=N/Nc2cc(N3CCCC3)nc(N3CCCC3)n2)cc1	PP5 primary 15.5 | PP5 conf 36.9 | PP1 inh counter inactive
O=C(Nc1ccc2c(c1)OCCO2)N1CCN(Cc2ccccc2)CC1	none
COc1ccccc1N1CCN(C(=O)c2ccc(COc3cccc4c3OC(C)(C)C4)cc2)CC1	PP5 primary 11.7 (no result: Beta cell apopt) | PP5 conf inactive | PP1 inh counter inactive
CC1(C)Cc2c(sc(NC(=O)Nc3ccccc3)c2C(N)=O)CO1	PP5 primary 10.9 | PP5 conf inactive | PP1 inh counter inactive
O=S(=O)(Nc1ccccc1OC(F)F)c1ccc(S(=O)(=O)N2CCCC2)cc1	none (no result: SKKanGAS inh, CSC inhib)
Cn1c(SCC(=O)N2c3ccccc3CCc3ccccc32)nnc1-c1ccc(O)cc1	PP5 primary 9.7 (no result: Beta cell apopt) | PP5 conf inactive | PP1 inh counter inactive
CC1=C(C(=O)OC(C)C)C2(O)C(=O)c3ccccc3C2(O)N1 (stereo not given)	PP5 primary 11.8 | PP5 conf 16.1 | PP1 inh counter inactive
C=CCn1c(NC(=O)c2ccccc2Cl)c(C#N)c2nc3ccccc3nc21	PP5 primary 11.2 | PP5 conf 27.6 | PP1 inh counter inactive
CC(C)Cc1nn2c(N)c(/C=C3\C=Nc4ccccc43)c(=O)nc2s1	none
Cc1ccc(C(=O)Nc2nnc(-c3ccco3)o2)cc1	none
CS(=O)(=O)N1CCN(C(=O)c2cc(-c3cccs3)nc3ccccc23)CC1	none
O=C1C(O)=C(O)C(=O)c2ccccc21	PP5 primary 13.2 (no result: SKKanGAS inh) | PP5 conf 14.2 | PP1 inh counter 28.0
Cc1cccc(C)c1OCCSc1nc2ccccc2n1CC(=O)O	none (no result: Beta cell apopt)
Nc1ccc2c(c1)C/C(=C/c1ccco1)C2=O	PP1 counter 51 (no result: Beta cell apopt) | PP1 inh confirm inactive | PP5 inh counter inactive
Brc1ccc2ncnc(NCc3ccco3)c2c1	none
COc1nc(-c2ccccc2)ccc1-c1noc(-c2ccco2)n1	none
Cc1snc(S(=O)(=O)/C(C#N)=N/Nc2ccc(C(F)(F)F)cc2)c1C#N	CSC inhib 89.0, PP5 primary 10.3 | PP5 conf inactive | PP1 inh counter inactive
CCOC(=O)/C(C#N)=C1/C=C(C)NC(c2ccccc2O)=N1	PP5 primary 12.5 | PP5 conf inactive | PP1 inh counter inactive
COc1ccccc1NC(=O)c1cc2c(cc1Cl)N1CCCCCC1=NS2(=O)=O	none (no result: SKKanGAS inh, PP1 counter, PP5 primary)
CC(C)C(=O)Nc1cccc(C(=O)Nc2ccccc2C(=O)O)c1	PP5 primary 10.3 | PP5 conf inactive | PP1 inh counter inactive
CCCC(C)NC(=O)CSc1nc2ccc(C)cc2[nH]1 (stereo not given)	none (no result: CSC inhib)
CCOC(=O)N/N=C(/c1ccccc1)C1CCCCC1	none
COC(=O)CCC(=O)OC1(C)C(=O)C2=CN(CCN3CCOCC3)C(c3ccc(OC)cc3)=CC2=C(Br)C1=O (stereo not given)	PP5 primary 10.5 | PP5 conf 37.0 | PP1 inh counter inactive
COc1ccc(CNc2nc(NCc3ccc(OC)cc3)c3[nH]cnc3n2)cc1	PP1 counter 17.9 | PP1 inh confirm inactive | PP5 inh counter 11.2
O=C(NC1CCCCCC1)C1c2ccccc2C(=O)N1Cc1ccco1 (stereo not given)	PP5 primary 10.8 | PP5 conf inactive | PP1 inh counter inactive
O=C(c1cc(-c2ccccc2)nc2ccccc12)N1N=C(C(F)F)CC1(O)C(F)F (stereo not given)	none
O=C(O)[C@@H](c1ccccc1)N1Cc2ccccc2C1=O	PP1 counter 24 | PP1 inh confirm 35 | PP5 inh counter inactive
Cc1cc(NC(=O)Cc2cccs2)no1	PP1 counter 27.7 (no result: SKKanGAS inh) | PP1 inh confirm inactive | PP5 inh counter inactive
O=C(CCCN1C(=O)/C(=C/c2ccccc2Cl)SC1=S)NNC(=O)c1ccncc1	none
Nc1nc(Nc2cccc(F)c2)nc(NCc2ccco2)c1[N+](=O)[O-]	PP5 primary 10.6 | PP5 conf inactive | PP1 inh counter inactive
CCCCNC(=O)NNC(=O)COc1cc(C)cc(C)c1	none
C=CCc1c(C)nc(SC)nc1Nc1ccc(C(=O)O)cc1	PP5 primary 11.4 | PP5 conf inactive | PP1 inh counter inactive
COc1ccccc1CNC(=O)CN1C(=O)NC2(CCCCCC2)C1=O	none (no result: SKKanGAS inh, PP1 counter, PP5 primary)
CCOC(=O)C1=C(C)NC(=S)NC1c1ccsc1 (stereo not given)	none
CCOC(=O)Cc1csc(NC(=O)c2ccc(Cl)nc2)n1	PP5 primary 13.1 | PP5 conf inactive | PP1 inh counter inactive
COc1ccc(C2CC(c3ccc(Br)cc3)=NN2C(=O)CSC2=NCCS2)cc1 (stereo not given)	PP1 counter 19.7 | PP1 inh confirm inactive | PP5 inh counter inactive
CCOC(=O)Cc1csc(NC(=O)c2ccc(C)cc2)n1	none
